# Laboratory results taken from PubChem BioAssay AID463173 (ICCB-Longwood Screening Facility, Harvard Medical School, 2010).
# The whole screen tested about 52,000 compounds, of which about 4,300 (8.3%) were called active. For the sample, actives were picked, then their nearest neighbours and some compounds at random. Values without a mark were called inactive. No stated cut-off is given here; in the data, active means survival mostly below about 52% (no sharp cut-off); inactive means mostly above about 56%.
# System: DeltatarO mutant
# Test: S. aureus survival, RN4220 and DeltatarO strains – OD600, teichoic acid synthesis inhibitors, primary screen (AID 463173)
# Details: S. aureus RN4220 wild type/DeltatarO growth, OD600, 18 h, hits give low values, screened at 18.75 µg/mL (by protocol)
row,SMILES,survival
1,Cn1c(=O)c2c(nc(SCC(=O)Nc3ccc(F)cc3)n2Cc2ccc(Cl)cc2)n(C)c1=O,31% (active)
2,Cc1ccc(CNC(=O)c2cccc(Nc3nc4ccccc4n4nnnc34)c2)cc1,45%
3,CCOc1ccc(NC(=O)CSc2oc(-c3ccco3)nc2S(=O)(=O)c2ccccc2)cc1,101%
4,Cc1cccc(-c2nc(S(=O)(=O)c3ccc(F)cc3)c(N3CCN(c4ccccc4)CC3)o2)c1,110%
5,COc1ccc(CNCCC(c2ccc3c(c2)OCO3)c2ccccc2OC)cc1 (configuration not stated),1% (active)
6,CCS(=O)(=O)c1ncc(N(Cc2cccc(F)c2)Cc2ccco2)c(C(=O)Nc2ccccc2Cl)n1,64%
7,O=C(CCC(=O)N1Cc2ccccc2Oc2ncccc21)Nc1ccc(Cl)cc1,37% (active)
8,CCOc1ccccc1NC(=O)c1nnn(CC(=O)Nc2ccc(OC)c(OC)c2)c1N,91%
9,CCc1ccccc1NC(=O)CCCN1C(=O)CCn2nc(-c3cn(C)c4ccccc34)cc21,130%
10,CCCCN(CC)C(=O)CSc1nc2n[nH]c(C)c2c(=N)n1-c1cccc(C)c1,88%
11,Cc1ccc(C(c2sc3nc(-c4ccco4)nn3c2O)N2CCCCC2)cc1 (configuration not stated),93%
12,O=S(=O)(c1ccc2nc(Nc3ccc(Br)cc3F)ccc2c1)N1CCCCC1,70%
13,CC(=O)c1ccc(NC(=O)c2nc3ccccc3n(C)c2=O)cc1,80%
14,CN(C)c1cc2c(cc1NC(=O)c1ccc(F)cc1)n(C)c(=O)n2C,104%
15,COc1ccc(C(=O)Nc2nc3n(n2)C(c2ccc(F)cc2)C=C(c2ccc(Cl)cc2)N3)cc1 (configuration not stated),54%
16,Cc1cccc(NC(=O)c2oc3ccccc3c2NC(=O)c2cc(=O)c3ccc(C)cc3o2)c1,28% (active)
17,CCNc1nc(NC(C)(C)C)nc(Oc2ccc(=O)n(C)n2)n1,68%
18,COc1ccc(CC(=O)N2CC(=O)Nc3ccc(F)cc3C2c2ccccc2)cc1 (configuration not stated),79%
19,Cc1ccc(-n2nc(C)c3c(C(=O)NCCc4ccc(S(N)(=O)=O)cc4)cc(C)nc32)cc1,118%
20,CCOC(=O)c1ccccc1NC(=O)CSc1cc(C)[nH]c(=O)n1,88%
21,CC1CCN(S(=O)(=O)c2cc3c4c(c2)CC(=O)N4CCC3)CC1,102%
22,Cc1ncc(CO)c2c1Oc1nc(-c3ccc(F)cc3)nc(SCc3ccc(F)cc3Cl)c1C2,58%
23,CC(C)Cn1c(SCc2cccc(F)c2)nc2ccsc2c1=O,74%
24,CCCS(=O)(=O)c1c(S(=O)(=O)CCC)c2cc(C(C)(C)C)ccn2c1C(=O)c1ccccc1,118%
25,CCOc1ccc(C(=O)NCCc2csc(-c3cccnc3)n2)cc1,81%

row,SMILES,survival
1,CC(=O)Nc1nonc1-c1nnc(SCC(=O)Nc2cc(C)cc(C)c2)n1C,52%
2,CC(=O)Nc1cc(C(=O)NCc2ccc(F)cc2)ccc1Sc1ccc(C)cc1,94%
3,COc1ccccc1NC(=O)CSc1oc(-c2ccc(F)cc2)nc1S(=O)(=O)c1ccc(Br)cc1,49% (active)
4,Cn1c(C(=O)NCc2cccc(F)c2)cc2cc(S(=O)(=O)N3CCCCC3)ccc21,81%
5,COc1ccc(CCNC(=O)c2cc(S(=O)(=O)N3CCCC(C)C3)cn2C)cc1OC (configuration not stated),47% (active)
6,COc1ccc(CNC(=O)c2cn(-c3cccc(OC)c3)c(=O)c3ccccc23)cc1,67%
7,CCCc1cc(=O)[nH]c(Nc2cc(Cl)ccc2OC)n1,68%
8,O=C(NCCS(=O)(=O)N1CCN(c2ccccc2F)CC1)c1cc(=O)c2ccccc2o1,71%
9,O=C(NCCc1csc2nc(-c3ccccc3F)nn12)C(=O)Nc1cc(F)ccc1F,79%
10,Cc1cc(F)ccc1S(=O)(=O)NCC(c1ccco1)S(=O)(=O)c1cccs1 (configuration not stated),118%
11,CC1CCN(C(=O)c2cc(-c3ccc(Cl)cc3)on2)CC1,66%
12,Cc1cccc(CSc2ncc(Cl)c(C(=O)Nc3nc4ccc(F)cc4s3)n2)c1,33% (active)
13,COc1cc(OC)c(Nc2nc3ccccc3nc2-n2nc(C)cc2C)cc1Cl,97%
14,COc1ccc(NS(=O)(=O)c2ccc(N3CCCCS3(=O)=O)cc2)cc1Cl,71%
15,COc1ccc(C)cc1S(=O)(=O)NCC(c1ccc(N(C)C)cc1)N1CCc2ccccc21 (configuration not stated),55%
16,COc1cc(NC(=O)NCCn2nnc3cc(S(=O)(=O)N(C)C)ccc32)cc(OC)c1OC,84%
17,Cc1ccccc1OCC(=O)Nc1nnc(S(=O)(=O)N2CCCCCC2)s1,73%
18,CC(C)C(c1nnnn1C(C)(C)C)N(Cc1cc2cc3c(cc2[nH]c1=O)OCCO3)C1CCCCC1 (configuration not stated),109%
19,COc1cccc(NS(=O)(=O)c2ccc3[nH]cc(C(=O)NCCc4ccccc4)c(=O)c3c2)c1,83%
20,O=C(NC1CCCCC1)C(c1ccco1)N(Cc1ccccc1)C(=O)Cn1nnc2ccccc21 (configuration not stated),69%
21,O=C(NCCCN1CCN(c2ccccc2F)CC1)c1cc2c(Cl)nc3ccccc3c2s1,51% (active)
22,Cc1ccc(NC(=O)C(=O)NCCc2csc3nc(-c4ccccc4C)nn23)cc1Cl,86%
23,COc1ccccc1C(=O)Nc1nc2nc(C)c(Cc3ccccc3)c(=O)n2[nH]1,111%
24,O=C(NCCCN1CCOCC1)C1CC(c2ccccc2O)=NO1 (configuration not stated),97%
25,COc1cc2[nH]c(=O)c(C(=O)NC3CCCC3)c(O)c2cc1OC,98%

row,SMILES,survival
1,COc1ccc(OCC(=O)Nc2nnc(S(=O)(=O)N3CCCCCC3)s2)cc1,76%
2,N#Cc1ccc(NC(=O)C2Cc3ccccc3CN2S(=O)(=O)c2ccc(F)cc2)cc1 (configuration not stated),54%
3,c1ccc2[nH]c(CN3CCCCC3)nc2c1,59%
4,CC(C)(C)c1ccc(S(=O)(=O)c2cnc(SCC(=O)Nc3ccc4c(c3)OCCO4)[nH]c2=O)cc1,120%
5,COc1cccc(NC(=O)Nc2cccc(-c3cn4cccnc4n3)c2)c1,78%
6,Cc1cc(C)c2c(=O)cc(C(=O)Nc3sc4c(c3C#N)CCCC4)oc2c1,12% (active)
7,O=C(Cn1ccn(-c2ccc(F)cc2)c(=O)c1=O)Nc1ccccc1C(F)(F)F,50%
8,Cc1ccc(S(=O)(=O)CC(=O)N2CCN(c3nc4c(F)cccc4s3)CC2)cc1,-5% (active)
9,COc1ccccc1NC(=O)C(=O)c1cc(C)n(-c2cc(C)cc(C)c2)c1C,117%
10,CCN(CC)c1cc(C)c2cc(NC(=O)c3cccc(F)c3)ccc2n1,42%
11,Cc1cc(F)ccc1NC(=O)CCSc1nc(-c2ccco2)cc(C(F)(F)F)n1,45%
12,Cc1ccc(C(C)(C)C)c(OCC(=O)NCCc2nc3ccccc3[nH]2)c1,70%
13,CCOc1ccc(-c2noc(CSc3nnc(-c4ccccc4)n3-c3ccccc3)n2)cc1,66%
14,COc1ccc(NC(=O)COc2ccc(-c3nn(C)c(=O)c4ccccc34)cc2)cc1,75%
15,COc1ccc(C(=O)Nc2ccc(C(=O)OCc3cc(=O)n4nc(C5CC5)sc4n3)cc2)cc1,-1% (active)
16,CCOc1ccccc1CNC(=O)CCCn1c(=O)c2cccn2c2ccc(F)cc21,33% (active)
17,CCOC(=O)c1ccc(NC(=O)Cn2cc(C(=O)c3cccs3)c3ccccc32)cc1,62%
18,CCOc1c(CC2C(=O)Nc3ccc(Br)cc32)cccc1OC (configuration not stated),102%
19,COC(=O)c1sccc1S(=O)(=O)N(CC(=O)Nc1cccc(C)c1C)c1ccc(C)c(C)c1,89%
20,CCc1nn(CCCC(=O)NCc2cc(Br)ccc2OC)c(=O)c2cc3occc3n12,46% (active)
21,COC(=O)c1cc(Nc2nc3ccccc3nc2NS(=O)(=O)c2ccc(C)cc2)ccc1Cl,29% (active)
22,COc1ccc(CCNC(=O)c2ccc(Cn3c(SCc4ccccc4)nc4cccnc43)cc2)cc1,92%
23,Cc1cccc(C)c1NC(=O)CSc1nc(-c2ccccc2)nc2c1Cc1c(CO)cnc(C)c1O2,87%
24,O=C(CCS(=O)(=O)c1cc(Br)cc2c1N(C(=O)C1CC1)CC2)N1CCN(c2cccc(C(F)(F)F)c2)CC1,59%
25,CCOc1ccc(NC(=O)CC2Nc3cccc4cccc(c34)NC2=O)cc1 (configuration not stated),37% (active)

row,SMILES,survival
1,CCN(CC)C(=O)Cn1c(C)c(C#N)c2ccccc21,96%
2,Cc1ccc(CNS(=O)(=O)c2cc3[nH]c(=O)c(=O)[nH]c3cc2C)cc1,47% (active)
3,Cc1ccc(C(=O)N2CCC(C(N)=O)CC2)cc1NC(=O)c1nsc2ccccc12,87%
4,CCC(C)NC(=O)c1c(-c2ccccc2)c(-c2ccccc2)nn(C)c1=O (configuration not stated),50%
5,O=c1c2sccc2n(Cc2cc(=O)n3ccccc3n2)c(=O)n1-c1cc(F)ccc1F,69%
6,CCc1ccc(NC(=O)Cc2c(C(=O)O)c(C)cn2C)cc1,87%
7,Cc1ccc(/C=C/c2nc3ccccc3n2S(=O)(=O)c2cccc(Cl)c2)cc1,77%
8,COc1cc(NC(=O)C2CCN(c3nc4ccccc4nc3C(F)(F)F)CC2)cc(OC)c1,101%
9,CCOC(=O)C(Cc1c[nH]c2ccccc12)NC(=O)COc1ccc(Cl)c(C)c1 (configuration not stated),36% (active)
10,CCn1c2ccccc2c2cc(NC(=O)COc3cc(C)c(Cl)c(C)c3)ccc21,50% (active)
11,Brc1ccc(-c2csc(NN=C3CCCC3)n2)cc1,102%
12,CCC(CC)C(=O)N1CCN(Cc2ccccc2)CC1,94%
13,O=C(c1cccs1)c1cn(CCOc2ccccc2F)c2ccccc12,104%
14,Cc1ccc(Nc2cc(C(=O)NC3CCCC3)c3ccccc3n2)c(C)c1,77%
15,Cc1cccc(-c2nc(CCNC(=O)c3ccco3)cs2)c1,-5% (active)
16,CCOc1ccc(C2c3[nH]c4ccccc4c3CCN2C(=O)CCc2ccccc2)cc1 (configuration not stated),116%
17,CC(C)CNC(=O)Cc1ccccc1,65%
18,Cc1ccc(CN(C(=O)c2ccc(OCC(C)C)cc2)c2ccccn2)o1,104%
19,Cc1nn(CC(=O)Nc2cc(F)ccc2F)c(=O)c2cccn12,94%
20,CCCNC(=O)N(C)c1ncnnc1NC,98%
21,CCN(CC)c1nc(-c2ccc(C(C)(C)C)cc2)nc2ccccc12,-1% (active)
22,CC(=O)N1c2ccc(S(=O)(=O)NCC3CCC(C(=O)Nc4ccccc4C)CC3)cc2CC1C (configuration not stated),104%
